# Assay outcomes: PubChem, National Center for Advancing Translational Sciences (NCATS)
# Shown are actives, neighbours in structure and some others; about 8% of the full set was active somewhere.
# KB-3-1 tox: qHTS assay for MDR1-selective chemotherapeutics: Primary screen using the parental adenocarcinoma cell KB-3-1. 400,000 compounds, 1.4% hits. Potency, µM (top dose mostly 46.1 µM), hits mostly cytotoxic. AID 1347075, 2019. KB-3-1 viability, CellTiter-Glo ATP luminescence, 72 h; also: % is scaled to controls: 0 for no effect and ±100 for the full control effect; nearly all actives have a fitted effect of over 60% in size
#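 Parental KB-3-1 adenocarcinoma cells in phenol-red-free DMEM with 10% FBS were pin-treated with compounds at several concentrations, incubated 72 h at 37 °C, and viability read by CellTiter-Glo luminescence; concentration-effect curves were fitted after normalization.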
# HT1080 IDH1KD tx: qHTS for induction of synthetic lethality in tumor cells producing 2HG: qHTS for the HT-1080-IDH1KD cell line; HT-1080 IDH1 knockdown viability, ATP luminescence, 48 h; Potency, µM (doses to about 46.1 µM), inactives show top-dose activity, negative = toxicity, actives largely listed as cytotoxic; 360,000 compounds, 2% hits;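 also: 0% = DMSO wells and -100% = cell-free medium wells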
#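 After a 2 h attachment period, IDH1KD HT-1080 cells took pin-transferred compound for 48 h at 37 °C; ATP-based luminescence after 10 min room-temperature reagent incubation reported viability.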
# KB-V1 MDR tox: qHTS assay for MDR1-selective chemotherapeutics: Primary screen using the drug-selected MDR subline cells KB-V1 | KB-V1 MDR cells viability, CellTiter-Glo, 72 h | Potency, µM (top dose mostly 46.1 µM), usual class: cytotoxic | 400,000 compounds, 3.4% hits; also: % is scaled to controls: 0 for no effect and ±100 for the full control effect; nearly all actives have a fitted effect of over 60% in size
#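 Cells of the MDR subline KB-V1 are plated, dosed with compound at multiple concentrations, and incubated 72 h at 37 degrees C; CellTiter-Glo is then added and luminescence read after 10 min.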
# HT1080-NT tox: qHTS for induction of synthetic lethality in tumor cells producing 2HG: qHTS for the HT-1080-NT fibrosarcoma cell line. HT-1080-NT fibrosarcoma viability, CellTiter-Glo ATP luminescence, 48 h. Potency, µM (doses to about 46.1 µM), inactives show at the top dose activity, negative = less viability, hits mostly cytotoxic. 360,000 compounds, 1.6% hits. AID 686970, 2013;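 also: NT is the 2HG producing partner of a matched IDH1 knockdown line; 0% = DMSO-treated cells and -100% = media-only wells without cells; nearly all actives have a fitted effect of over 55% in size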
#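 Read-out is CellTiter-Glo luminescence after 10 minutes at room temperature, following 48 hours' compound treatment of HT-1080-NT cells (750 cells/well, RPMI, 5% FBS, 37 degrees C).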
# MCF10A rereplic: A quantitative high throughput screen for small molecules that induce DNA re-replication in MCF 10a normal breast cells | MCF 10A DNA re-replication, Hoechst nuclear intensity, 48 h | Potency, µM (highest dose often 46.1 µM), for inactives: at the top dose activity, positive = re-replication, usual class: activators | 350,000 compounds, 2.9% hits; also: % of control where 0% means no effect; nearly all actives have a fitted effect of over 50% in size
# SW480 rereplic: A quantitative high throughput screen for small molecules that induce DNA re-replication in SW480 colon adenocarcinoma cells | SW480 DNA re-replication, Hoechst DNA content imaging, 48 h | Potency, µM (highest dose often 46.1 µM), inactives show top-dose re-replication activation, actives largely listed as activators | 340,000 compounds, 1.8% hits; also: % of control where 0% means no effect; nearly all actives have a fitted effect of over 55% in size
#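 Treated cells incubate 48 hr (37 C, 5% CO2), are stained 40 min with Hoechst, and nuclear fluorescence is enumerated; a rise in nuclei with high DNA signal marks re-replication.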
# The depositor's hits bear a star; i = inactive; ? = inconclusive; / = no result shown; [ ] = another dose, or the depositor's remark. Calls follow the shape of the dose curve; as a rule, active = well fitted curve in the direction sought with a large enough effect; inconclusive = small, poorly fitted or top-dose-only effect, or another doubt; inactive = no such curve, though single readings can be large; an effect the other way counts as inactive or inconclusive. Potency is read from the fitted curve at half-maximal effect.
SMILES,KB-3-1 tox,HT1080 IDH1KD tx,KB-V1 MDR tox,HT1080-NT tox,MCF10A rereplic,SW480 rereplic
O=[N+]([O-])c1cc(C(F)(F)F)ccc1Cl,i,5.8%,i,6.2%,?,5.6%
O=c1[nH]c2ccccc2n1C1CCN(C(CCc2ccccc2)c2nnnn2-c2ccc3c(c2)OCCO3)CC1 (stereo unspecified),?,14.6µM*,23.1µM*,13µM*,/,/
COc1cccc(NP(=O)(Oc2ccc(Cl)cc2)Oc2ccc(Cl)cc2)c1,?,?,13µM*,?,?,?
Cc1nc2nc(SCC(=O)N3CCC4(CC3)OCCO4)nn2c(C)c1Cc1ccccc1,?,1.9%,25.9µM*,4.4%,18.9%,-13.2%
CC(=O)N1CCCc2cc(S(=O)(=O)N3CCCC(C(=O)Nc4cccc(F)c4)C3)ccc21 (stereo unspecified),?,-11.5%,i,-1.7%,-49.1%,-0.8%
CCOC(=O)c1c(/N=C/c2c(O)n(-c3cccc(C)c3)c(=O)[nH]c2=O)sc2c1CCCC2,i,6.8%,i,9.9%,?,?
CN(C(=O)CSc1nnc(COc2ccccc2F)n1N)C1CCCCC1,i,0.9%,i,-0.8%,-25.2%,-31.2%
CC1=CC2OC3CC4OC(=O)C=CC=CC(=O)OCCC(C)C(O)C(=O)OCC2(CC1O)C4(C)C31CO1 (stereo unspecified),0.146µM*,/,0.517µM*,0.206µM*,15.9%,?
Cc1cccc(Cn2cccc(C(=O)Nc3nc4ccccc4s3)c2=O)c1,i,/,i,/,/,/
CCOC(=O)c1sc(/N=C/c2c(O)n(-c3ccccc3)c(=O)[nH]c2=O)c(C#N)c1C,?,8.9%,11.6µM*,19.1%,7.2%,-6.6%
O=C1NCN(c2ccccc2)C12CCN(C(c1cccs1)c1nnnn1C1CCCC1)CC2 (stereo unspecified),i,-17.4%,i,-12.8%,/,/
CC1=CC2OC3CC4OC(=O)C=CC=CC(C(C)O)OCC(O)C(C)CC(=O)OCC2(CC1O)C4(C)C31CO1 (stereo unspecified),0.0092µM*,/,?,0.0461µM*,48.0%,14.1%
CCOc1ccc(-c2cc(C)[n+](CCc3ccc(OC)c(OC)c3)c(-c3ccc(OCC)cc3)c2)cc1,5.8µM*,16.4µM*,i,20.6µM*,14.3%,5.5%
Cc1ccc(-n2c(O)c(C=NCCN3CCOCC3)c(=O)[nH]c2=O)cc1,i,9.1%,?,?,-4.1%,-1.0%
C(#CCN1CCOCC1)COC/C=C/c1ccccc1,i,2.2%,20.6µM*,-3.6%,1.2%,76.8%
CCOC(=O)[C@]12Cc3ccccc3[C@H]1N(Cc1ccccc1)C(=O)c1ccccc12,i,6.6%,?,10.1%,14.2%,14.1%
OC(CN1CC=C(c2ccccc2)CC1)c1ccccc1 (stereo unspecified),i,1.1%,i,-2.1%,-6.5%,23.3%
CCc1ccc(-n2nc(C)c3c2NC(=O)CSC3c2ccc(C(=O)OC)cc2)cc1 (stereo unspecified),i,/,i,/,/,/
COc1ccc(CC(=O)N2CCN(C)CC2)cc1,i,1.2%,i,-10.2%,13.2%,0.3%
CCOc1c(Cl)cc(CNCCc2c[nH]c3ccccc23)cc1OC,?,-8.0%,20.6µM*,?,18.4µM*,?
CCCCCn1c(=O)c(C(=O)NCCc2ccccc2)c(O)c2ccccc21,?,2.5%,?,4.9%,23.1µM*,2.9%
O=C(N/N=C/c1ccccc1OC(=O)N1CCOCC1)c1cccs1,i,?,i,-15.2%,3.6%,?
CCC12CN3CCN(CC(C3)/C1=N/NC(=O)c1ccncc1)C2,i,1.5%,i,3.6%,14.3%,?
C=CCN1CC[C@]23c4c5ccc(O)c4O[C@H]2[C@@H](O)C=C[C@H]3[C@H]1C5,/,/,/,/,10.2%,-2.1%
COc1ccc(S(=O)(=O)N2Cc3ccccc3-n3nncc3C2)cc1,i,1.0%,i,2.0%,/,/
SMILES,KB-3-1 tox,HT1080 IDH1KD tx,KB-V1 MDR tox,HT1080-NT tox,MCF10A rereplic,SW480 rereplic
CCCCCn1c(=O)c(C(=O)Nc2ccccc2Cl)c(O)c2ccccc21,i,3.0%,i,0.9%,-5.3%,-0.8%
Cc1nc2cc(-c3cccc(F)c3)nn2c(C)c1CCC(=O)N1CCC2(CC1)OCCO2,i,15.4%,?,3.0%,0.0%,-1.6%
CCC(C)C1N=C(c2ccccc2)c2cc(Cl)ccc2N(CC(=O)NCc2ccco2)C1=O (stereo unspecified),i,-13.3%,i,-3.4%,-10.3%,-13.7%
COc1ccc(S(=O)(=O)N2c3ccc(F)cc3CCC2C)cc1 (stereo unspecified),1.64µM*,3.66µM*,1.64µM*,1.84µM*,0.92µM*,?
Cc1ccc(-n2c(C)cc(/C=N/NC(=O)c3ccc(CN4CCOCC4)cc3)c2C)cc1,i,?,16.4µM*,-15.2%,22.2%,7.7%
O=C(CNC(=O)OCc1ccccc1)Nc1ccc(Br)cc1C(=O)c1ccccc1,?,?,10.3µM*,?,?,5.0%
OC(COCc1ccc(Cl)cc1)CN1CC=C(c2ccccc2)CC1 (stereo unspecified),?,?,?,-3.7%,14.6µM*,24.6%
CCCCn1c(=O)c(C(=O)Nc2cccc(C)c2)c(O)c2ccccc21,?,10.4%,?,13.0%,3.7%,-6.1%
Cc1[nH]nc2ccc(-c3cncc(OC[C@@H](N)Cc4c[nH]c5ccccc45)c3)cc12,?,10.3µM*,25.9µM*,18.4µM*,2.31µM*,?
Cc1ccc(NS(=O)(=O)c2ccc(Cl)c(N=Nc3c(O)[nH]c(=O)[nH]c3=O)c2)cc1Cl,i,-2.8%,i,-1.6%,?,-20.3%
CCOC(=O)[C@]12Cc3cc(C)ccc3[C@H]1N(Cc1ccccc1)C(=O)c1ccccc12,?,-22.1%,?,-2.9%,?,3.8%[9.22 µM]
O=C1NCN(c2ccccc2)C12CCN(C(CCc1ccccc1)c1nnnn1C1CCCCC1)CC2 (stereo unspecified),?,25.9µM*,?,?,/,/
CCCC12CN3CCN(CC(C3)/C1=N\NC(=O)c1ccncc1)C2,i,20.0%,i,10.2%,-4.4%,5.8µM*
